Screening results deposited in PubChem by National Center for Advancing Translational Sciences (NCATS).
aSyn rescue – rescues yeast growth from alpha-synuclein toxicity; Yeast expressing alpha-synuclein, growth rescue, BacTiter-Glo, 24 h; Potency, µM (highest dose often 46.1 µM), inactives show top-dose growth rescue (activation), usual class: activators; 0.14% of 370,000 active; AID 652106; also: % of control where 0% means no effect; nearly all actives have a fitted effect of over 65% in size
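Screening used galactose-induced yeast with toxic alpha-synuclein levels, exposed to compound for 24 hr at 30 deg C. Cell growth, read with BacTiter-Glo luminescence, gave the measured signal.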
Mito fusion yeast – mitochondrial division inhibition or fusion activation | S. cerevisiae fusion-defective mutant growth rescue, CellTiterGlo 48 h | Potency, µM (series often up to 46.1 µM), for inactives: at the highest dose growth rescue (activation), usual class: activators | AID 485298 | 0.23% of 320,000 active; also: % of control where 0% means no effect; nearly all actives have a fitted effect of over 45% in size
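Growth-rescue viability read-out: after 48 h at the non-permissive 37C in glycerol/ethanol YPEG, yeast mitochondrial fusion mutants are measured by CellTiterGlo luminescence; compounds (23 nl pinned per well) restoring growth score as division inhibitors or fusion activators.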
Abeta yeast res – compounds reversing amyloid beta toxicity in yeast; Potency, µM (highest dose often 46.1 µM), hits mostly activators; yeast expressing A-beta42, growth rescue, OD600, 48 h; response scale: 0% DMSO, 100% iron-clioquinol control; 0.063% of 410,000 active; also: nearly all actives have a fitted effect of over 55% in size
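Yeast A-beta toxicity model in growth medium with pinned compounds, 48 h at 30 C; growth read as absorbance at 600 nm. Normalized to FeCl3/clioquinol equimolar mix (positive) and DMSO (negative).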
TDP43 rescue – inhibitors of TDP-43 toxicity in yeast. TDP-43 expressing yeast growth rescue, BacTiter-Glo, 24 h. Potency, µM (top dose mostly 46.1 µM), inactives show at the top dose growth rescue (activation), most hits filed as activators. 1.8% of 410,000 active; also: % of control where 0% means no effect; nearly all actives have a fitted effect of over 50% in size
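In this qHTS, compounds that restore growth of yeast expressing TDP-43 appear as activators. Cells (OD600=0.02, galactose medium, raffinose-pregrown) are incubated with compound 24 hr at 30 deg C and growth is quantified by BacTiter-Glo.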
FUS suppressor – FUS proteinopathy suppression in yeast | S. cerevisiae FUS-expressing, growth rescue, OD600, 24 h | 0.24% of 390,000 active | Potency, µM (doses to about 76.6 µM), most hits filed as activators;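 also: plate controls were DMSO vehicle for no effect and reference control for full effect; nearly all actives have a fitted effect of over 55% in size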
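FUS-expressing yeast, raffinose-pregrown, induced in 2% galactose minimal medium at OD 0.005; compounds in a dilution series, 24hr at 30C. Growth restoration read as absorbance at 600 nm. CP55940 positive control, DMSO negative.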
The depositor's hits bear a star; i = inactive; ? = inconclusive; . = no result shown; ! = a repeat was not active; [ ] = another dose, or the depositor's remark. Sampled rows, rich in hits. Any-hit rate of the full collection: about 2.2%. Calls follow the shape of the dose curve; as a rule, active = well fitted curve in the direction sought with a large enough effect; inconclusive = small, poorly fitted or top-dose-only effect, or another doubt; inactive = no such curve, though single readings can be large; an effect the other way counts as inactive or inconclusive. Potency is read from the fitted curve at half-maximal effect.

SMILES | aSyn rescue | Mito fusion yeast | Abeta yeast res | TDP43 rescue | FUS suppressor
Cc1ccc(CNC(=O)CCCCCn2c(=O)c3sccc3n(CC(=O)N(C)c3ccccc3)c2=O)cc1 | . | . | i | 21% | i
O=C1c2ccccc2C(=O)c2c1ccc(O)c2O | -11% | . | i | -70% | i
Cc1ccc(NC(=O)Cn2nnc(-c3ccccc3F)n2)cc1C | . | . | . | . | i
Cc1cccc(-c2cc(N)n(-c3ccccc3)n2)c1 | -4% | 4% | i | -25% | i
CSc1nc(-c2ccccc2F)c(C#N)c(=O)n1C | -1% | 9% | i | 20µM* | i
Cc1cccc(N2CCN(C(=O)c3cc4ccc5cccnc5c4[nH]3)CC2C)c1 (stereo not drawn) | . | . | i | 8.9µM* | ?
O=C(CSc1nc2ccccc2n1Cc1cccc(F)c1)NCc1ccccc1 | . | . | i | 22µM* | i
Cc1cccc(C)c1NC(=O)c1ccc(-c2ccc(Cl)cc2Cl)o1 | 0% | ? | i | 21% | i
Cc1cc(N)n2ncc(-c3ccc(Cl)cc3)c2n1 | -12% | 20% | i | 8.9µM* | i
COc1cccc(-n2nnnc2SCC(=O)Nc2ccccc2OC)c1 | 1% | 1% | i | 15% | i
CCC(=O)Oc1c(Sc2ccc(C)cc2)c(C)nn1-c1ccccc1 | . | . | i | 30% | i
CC1(C)CC(=O)C=C(Nc2ccccc2NC(=O)c2cc(F)cc(F)c2)C1 | . | . | . | . | i
CCc1nn(CC(=O)NCCN(CC(C)C)CC(C)C)c(=O)c2cc3sc(C)cc3n12 | . | . | i | 5% | i
COc1ccccc1CN(C)CC(=O)c1c(C)[nH]c2ccccc12 | 0% | . | . | . | .
Cn1c(SC/C=C/c2ccccc2)nnc1-c1cccs1 | 17% | 11% | i | 18µM* | i
COCCNC(=O)c1ccc2c(c1)N(Cc1c(F)cccc1Cl)C(=O)c1ccccc1S2 | . | . | i | 2% | ?
COc1ccc(-c2nc3c(C)cc(Br)cn3c2Cc2ccccc2)cc1OC | 24% | . | i | 0% | i
CC(C)CN(CC(C)C)c1ccc(/C=C/c2ccnc3ccccc23)cc1 | -57% | . | . | . | .
Cc1ccc(-c2cc(C(=O)N3CCN(c4ccc(O)cc4)CC3)c3ccccc3n2)cc1 | 6% | . | i | 16µM* | ?
Cc1nc2ccc(S(=O)(=O)Nc3cc(-c4nc5cccnc5s4)ccc3C)cc2s1 | -15% | ? | i | -14% | ?
CCCC(=O)N1CCN(c2nc(CC(C)C)c3c(c2C#N)CCC3)CC1 | 1% | 24% | i | 11µM* | ?
CC(=O)c1c(C)[nH]c2ccc(OCC(O)CNCCc3ccccc3)cc12 (stereo not drawn) | 5% | . | . | . | .
Cc1cc(C(F)(F)F)n(-c2nc(C(=O)Nc3cccnc3)cs2)n1 | 9% | 10% | i | 22µM* | i
COc1cnc(-c2ccccn2)nc1Sc1ccc(Cl)cc1 | -6% | -8% | ? | 14µM* | i
O=C(CSc1nnc(-c2ccco2)c(-c2ccco2)n1)Nc1ccccc1 | -1% | -2% | i | 9% | 22µM*
SMILES | aSyn rescue | Mito fusion yeast | Abeta yeast res | TDP43 rescue | FUS suppressor
Cc1ccc(OCC(=O)Nc2cccc(OCc3cc(=O)n4ccccc4n3)c2)cc1C | . | . | i | 0% | i
Cn1c(=O)cc(OCCCC(=O)Nc2cc(-c3ccncc3)ccn2)c2ccccc21 | . | . | . | . | i
Cn1ccc2c(-c3ccc(F)cc3)cc3c(c21)C1CCC3C1 (stereo not drawn) | -20% | . | i | 0% | i
CCc1ccccc1NC(=O)CSc1nnc(COc2ccccc2Cl)o1 | . | . | i | 16µM* | i
COc1ccc(NC(=O)C2(C)CCN2C(=O)c2ccccc2CCc2ccccc2)cc1OC (stereo not drawn) | 12% | . | i | 18µM* | ?
O=C(CCCOc1ccc(Cl)cc1Cl)N/N=C/c1ccccc1O | 22µM* | 6% | ? | ? | .
Cc1ccc(C2C=C(c3ccccc3)Nc3nc(NS(C)(=O)=O)nn32)cc1 (stereo not drawn) | . | . | i | 5% | i
Cc1ccc(-c2nnc(SCC(=O)NC(C)(C)C)nc2-c2ccc(C)cc2)cc1 | . | . | i | 10% | ?
CCOc1ccc(NC(=O)c2cnc3sc(N4CCOCC4)nn3c2=O)cc1 | . | . | i | -5% | i
CCOC(=O)c1ccc(-n2c(CCC(=O)O)ccc2-c2ccc(F)cc2)cc1 | 9% | 6% | i | 13µM* | i
O=C(C1COc2ccccc2O1)N1CCN(Cc2ccc(Br)cc2F)CC1 (stereo not drawn) | 14% | 11µM* | ? | -3% | i
CCOC(=O)CC[C@H]1CC[C@]2(CCCN(C(=O)C(C)(C)C)C2)O1 | . | . | . | . | i
Oc1ccc(NCc2ccc(OCc3ccccc3)cc2)cc1 | -26% | -11% | i | 16µM* | ?
CC(C)COc1ccc(CC(=O)NO)cc1 | 8% | . | . | . | .
CCOC(=O)[C@@H]1[C@H]2COc3cc(OC)ccc3[C@H]2N2C(=O)N(c3ccc(Cl)cc3)C(=O)[C@]12C | 9% | . | i | 19% | ?
CC(=O)c1ccc(N2CCN(C(=O)c3ccc4ccccc4n3)CC2)cc1 | 0% | 5% | i | 9% | i
NC(=O)/C=C/C(=O)Nc1ccc(Cl)cc1 | 15% | -24% | i | 20µM* | i
O=C(N/N=C/c1cn(CCOc2ccccc2)c2ccccc12)c1ccncc1 | -4% | 9% | i | -23% | i
CCOc1ccc(N(CC(=O)Nc2c(C)n(C)n(-c3ccccc3)c2=O)S(=O)(=O)c2cc(OC)ccc2OC)cc1 | . | . | . | . | i
O=C(Nc1cccc(OC(=O)c2ccc(Br)o2)c1)c1ccccc1 | -7% | ? | i | 22µM* | i
CC[C@@]12C(=O)N(c3cccc(F)c3)C(=O)N1[C@H](c1cccc(C)c1)[C@@H]1C(=O)N(Cc3ccccc3)C(=O)[C@@H]12 | 2% | 2% | i | -1% | 32µM*
CCOc1ccc(NC(=O)CCn2c(=O)c3cccn3c3cccnc32)cc1 | . | . | i | 27% | i
Cc1ccc(C)c(CN2C(=O)c3ccccc3S(=O)c3ccc(C(=O)N4CCN(c5cccc(Cl)c5)CC4)cc32)c1 (stereo not drawn) | . | . | i | -30% | 10µM*
O=C(Nc1ccc(Cl)cc1)N1CCC(c2ccccc2)C1 (stereo not drawn) | 1% | -2% | i | 11µM*! | i
CCC(=O)N1CCN(c2ccc(Cl)cc2NC(=O)c2ccc3c(c2)OCCO3)CC1 | 1% | -7% | i | 25µM* | ?
ClC(Cl)(Cl)c1nc2ccccc2n2nncc12 | -21% | 13µM* | i | -3% | i
Cc1ccc2c(c1)-c1c(cnn1CC(=O)N1CCN(c3cc(C)ccc3C)CC1)CO2 | . | . | i | 35µM* | i
O=C(C1CCCN(S(=O)(=O)c2cc(Cl)ccc2Cl)C1)N1CCCCCC1 (stereo not drawn) | 3% | -11% | i | 11µM* | .
CC1(C)N=C(SCC(=O)Nc2ccc(Cl)cc2)C(c2ccccc2)=N1 | 0% | 6% | i | 32µM* | i
Clc1ccc(CSc2nccn2Cc2ccccc2)cc1 | 3% | -12% | i | 16µM* | i
